Shown is part of a subset that was picked to be rich in hits.
TTR transcr act: TTR transcription activation, primary screen | SH-SY5Y TTR promoter Gaussia luciferase, luminescence; 100% = recombinant luciferase protein wells | 1.3% of 92,000 active | AID 1117267 | activation, % at 16.7 µM;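 active means activation above the mean of all tested compounds plus 3 SD, cut at about 9.5% in these data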;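 further: cells exposed to compounds for one day before reading; 0% = median of all test compound wells on the plate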
HuH7 TTR inh: HuH7 TTR transcription inhibition, counter-screen. shares compounds with TTR transcr act. HuH7 TTR promoter-Gaussia luciferase reporter, luminescence. inhibition, % at 16.7 µM. 4% of 1,100 active. AID 1117279;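 active means average inhibition above the solvent-only control wells' mean plus 3 SD, cut at about 15% in these data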;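 further: 0% = cells with DMSO only and 100% = cells with inhibitor control FD; inhibitors lower well luminescence so higher value means more inhibition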
TTR up confirm: confirmation of human transthyretin transcription activators; SHSY5Y TTR promoter Gaussia luciferase, luminescence; 100% = purified Lucia enzyme wells, no cells; activation, % at 16.7 µM; shares compounds with TTR transcr act; 1,100 tested, under 10 active;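 active means mean activation above a set limit taken from the earlier primary screen, cut at about 11% in these data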;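 further: 0% = DMSO-treated cells and 100% = recombinant Lucia luciferase without cells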
The depositor's hits bear a star.

SMILES | TTR transcr act | others
COc1cccc(NC(=O)CN2C(=O)NC(CCc3ccccc3)C2=O)c1 (stereo not given) | 1
O=C(NCCc1ccccc1)OCc1cn(Cc2cccc(F)c2F)nn1 | 1
O=C(CSCc1ccccc1)Nc1ccccc1C(=O)Nc1ccc(C(=O)O)cc1 | 1
CCOC(=O)C1=C(c2ccccc2)OC(N)=C(C#N)C1C1CCCCC1 (stereo not given) | -2
O=C(Nc1cccc(S(=O)(=O)NC2=NCCC2)c1)c1ccc(=O)[nH]c1 | 2
COc1ccc(CNc2ncnc3cc(Cl)ccc23)cc1 | -2
O=C(CN(Cc1ccco1)Cc1cccs1)N1CCN(S(=O)(=O)c2cccc(F)c2)CC1 | -1
Cc1cc(OCC(=O)OCC(=O)NCc2ccc3c(c2)OCO3)ccc1Cl | 1
O=C(O)C(F)=C(c1ccccc1)c1ccccc1 | -1
Cc1ccccc1CN1CCCCC(NC(=O)c2cc(-c3ccccc3)no2)C1=O (stereo not given) | 4
CCOC(=O)NC(=O)COC(=O)CNC(=O)c1ccc(OCC)c(OCC)c1 | -1
CC(=O)c1cccc(N(CC(=O)Nc2ccccc2F)S(C)(=O)=O)c1 | 2
Cc1cccc(NC(=S)N2CCN(C(=O)c3ccco3)CC2)c1C | 1
COc1cccc(C(=O)OCC(=O)N2CCc3ccccc32)c1OC | 12* | HuH7 TTR inh=-17;TTR up confirm=1
CC(=O)Nc1cccc(-c2ccnc3c2CC(C(=O)Nc2cccc(NS(C)(=O)=O)c2)O3)c1 (stereo not given) | 17* | HuH7 TTR inh=-22;TTR up confirm=1
Cc1ccc2c(Cl)cc(Cl)c(OCC(=O)NC(=O)NCc3ccco3)c2n1 | -2
O=C(CN(c1ccccc1)S(=O)(=O)c1ccccc1[N+](=O)[O-])Nc1cccnc1 | 0
CC(C)c1ccc(CN2CCC2(C)C(=O)Nc2cccc(Oc3ccccc3)c2)cc1 (stereo not given) | 2
Cc1nc2ccccc2n1S(=O)(=O)c1ccc(Br)cc1 | 7
Cc1nc2sc(C(c3ccccc3)N3CC(C)OC(C)C3)c(O)n2n1 (stereo not given) | -1
CCOC(=O)N1CCN(c2cc(=O)n(-c3ccccc3C)c(=O)[nH]2)CC1 | -1
COc1cccc(-n2c(=O)[nH]cc(C(=O)Nc3ccc(NC(C)=O)cc3)c2=O)c1 | 0
O=C(Oc1cc(=O)oc2ccccc12)c1ccccc1 | 14* | HuH7 TTR inh=0;TTR up confirm=0
COc1ccc(CNC2CCC23CCC(c2ccccc2)CC3)cc1OC (stereo not given) | 0
COC(=O)[C@]12C[C@H](CC(=O)N3CCCC3)C(=O)N(CCc3ccc(OC)c(OC)c3)C1=C[C@H](COCc1ccccc1)O[C@@H]2C | -1
SMILES | TTR transcr act | others
Cc1ccc(S(=O)(=O)N(C)C[C@@H]2Oc3ccc(NS(=O)(=O)c4ccccc4)cc3CC(=O)N([C@@H](C)CO)C[C@H]2C)cc1 | -3
CC(NC(=O)c1cc2ccc(C(F)(F)F)cc2nc1N)c1cccc2ccccc12 (stereo not given) | 3
Cn1c2ccccc2c(=O)c2c(=O)n(Cc3ccco3)c(-c3ccc(F)cc3)nc21 | 3
C[C@H](CO)N1C[C@H](C)[C@@H](CN(C)C(=O)NC2CCCC2)Oc2cc(Br)ccc2S1(=O)=O | 18* | HuH7 TTR inh=-10;TTR up confirm=2
CN(C)c1ccc(NC(=O)Cn2ncn3c(cc4ccccc43)c2=O)cc1 | -1
CCn1ncc(/C=N\NC(=O)c2csc3ccccc23)c1C | 15* | HuH7 TTR inh=18*;TTR up confirm=-1
CCOc1ccc(S(=O)(=O)n2ccc(C)n2)cc1 | -4
c1ccc(-c2nnc(-c3ccccn3)nn2)nc1 | 10* | HuH7 TTR inh=-2;TTR up confirm=0
COC(=O)c1ccc(CSc2nc3ccccc3s2)o1 | -1
O=C(CCc1ccccc1)NCCCN1CCOCC1 | 1
NC(=NCCc1ccc(Cl)cc1)NS(=O)(=O)c1ccccc1 | 8
CN(Cc1ccccc1)C(=O)c1[nH]cnc1C(=O)NCC(=O)OC(C)(C)C | 11* | HuH7 TTR inh=-16;TTR up confirm=22*
Cc1ccccc1OCC(=O)OCC(=O)N1CCc2ccccc21 | -2
Nc1ncnc2c1ncn2C1OC(CO)C(O)C1O (stereo not given) | 4
S=c1[nH]nc(-c2ccccc2)n1Cc1ccccc1 | 6
O=C(CN1C(=O)C2CC=CCC2C1=O)N1CCN(c2ccc([N+](=O)[O-])cc2)CC1 (stereo not given) | -1
COc1cc2cc(CN(CCc3cccc(C)c3)C(=S)NCCCN(C)C)c(=O)[nH]c2cc1OC | -1
CCN1C(=O)[C@@H]2[C@@H](c3ccc(SC4CCCCC4)cc3)N3CCC[C@@]3(C(=O)OC)[C@@H]2C1=O | 11* | HuH7 TTR inh=-4;TTR up confirm=0
Cc1cccc(OCCCC(=O)Nc2ccc(N(C)C)cc2)c1 | 4
Cc1ccc(C)c(S(=O)(=O)N2CCC3(CC2)OCCO3)c1 | -1
Cc1csc(NC(=O)CSc2nnc(-c3ccoc3C)n2C(C)c2ccccc2)n1 (stereo not given) | 3
COc1ncnc2c1ncn2CCCNCCCN1CCCC1=O | 15* | HuH7 TTR inh=-7;TTR up confirm=1
N#Cc1ccc(NC(=O)NN2CCCCCC2)cc1 | 5
Cc1ccc(-n2c(SCC(=O)N(C)C3CCS(=O)(=O)C3)nc3ccccc3c2=O)c(C)c1 (stereo not given) | 0
COc1ccc(/C=C/c2nnc(NC(=O)COc3cccc(C)c3)s2)cc1 | 1
SMILES | TTR transcr act | others
CC(C)c1ccc2[nH]c(O)c(N=NC(=O)c3ccc(CSc4nncn4C)cc3)c2c1 | 9
O=C(CN1C(=O)CCC1=O)Nc1nc(-c2ccc(Oc3ccccc3)cc2)cs1 | -2
Cc1ccnc(NS(=O)(=O)c2ccc(NC(=O)C3CC3)cc2)n1 | 5
Cc1ccn2cc(-c3ccc(NC(=O)c4ccco4)cc3)nc2c1 | 1
Cc1cc(C(=O)N/N=C/c2cccc(OC(=O)c3cccc(Br)c3)c2)n[nH]1 | -2
CN1C(=O)C(O)(CC(=O)c2cccs2)c2ccccc21 (stereo not given) | 18* | HuH7 TTR inh=-10;TTR up confirm=-1
CCCCOCCCNC(=O)C[C@H]1C[C@@]2(C(=O)OC)C(=C[C@H](C(C)(C)C)O[C@@H]2C)N(Cc2ccc(Cl)cc2Cl)C1=O | 0
Cc1ccc(CCNC(=O)CCNS(=O)(=O)c2ccc3c(c2)c(=O)n(C)c(=O)n3C)cc1 | 9.9* | HuH7 TTR inh=-6;TTR up confirm=-1
O=C(CC[C@H]1O[C@@H](n2cnc3c(NC(=O)c4ccccc4)ncnc32)[C@H](O)[C@@H]1O)N[C@@H](CO)c1ccccc1 | 0
O=C(NN1C(=O)C2CC=C(Cl)CC2C1=O)c1ccncc1 (stereo not given) | 12* | HuH7 TTR inh=2;TTR up confirm=-1
CCn1c([N+](=O)[O-])nc2c1c(=O)[nH]c(=O)n2C | -6
CC(C)(C)Cc1c(-c2ccc(F)cc2)nc2ccc(Cl)cn12 | 3

Compound activity as filed in PubChem BioAssay.
